Pf growth 48h = P. falciparum growth inhibition at 48 hours (one generation) | AID 504832 | 310,000 tested, 5.9% active | P. falciparum luciferase growth in erythrocytes, 48 h | Potency, µM (series often up to 28.7 µM), for the others: at the top dose activity change, negative = inhibition, usual class: inhibitors; further: potency means the concentration at half of the fitted maximal effect
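Cell-based growth assay: transgenic P. falciparum expressing firefly luciferase, cultured in red cells within RPMI 1640 containing 0.5% w/v Albumax, 24 mM bicarbonate and gentamycin. A drop in luciferase activity indicates inhibition.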
MARV entry inh = inhibitors of Marburg virus binding or cell entry | Marburg virus pseudotyped entry inhibition, cell reporter | Potency, µM (series often up to 37.8 µM), for the others: top-dose activity change, negative = inhibition, most hits filed as inhibitors | 300,000 tested, 1.8% active; calls by dose curve; tested in HEK293 cells; further: potency means the concentration at half of the fitted maximal effect
Pf growth 96h = P. falciparum growth inhibition at 96 hour, primary screen for plastid delayed-death inhibitors; P. falciparum luciferase reporter growth, 96 h; Potency, µM (series often up to 28.7 µM), for the others: at the highest dose activity change, negative = inhibition, usual class: inhibitors; 320,000 tested, 6.9% active; further: potency means the concentration at half of the fitted maximal effect
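Luminescence readout: decreased luciferase signal marks inhibited growth of reporter-expressing P. falciparum in infected red cells (2% hematocrit, 0.05% parasitemia final), exposed to compound two generations (96 h, 37 C, 5% CO2).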
HCV inhibitor = blocks hepatitis C virus. Huh7.5.1 HCVcc-Cre infection, luciferase reporter, 44 h. Potency, µM (titrated, usually from 41.8 µM), without a hit: top-dose activity change, negative = inhibition, usual class: inhibitors. 340,000 tested, 3.4% active. AID 651820; further: potency means the concentration at half of the fitted maximal effect
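Seed cells (1,000/well) for 4 h; treat with compound and infect with HCVcc-Cre, moi about 0.5. Incubate 44 h, then detect luciferase activity.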
LASV entry inh = inhibitors of Lassa virus binding or cell entry; Lassa virus pseudotype entry inhibition, cell reporter; AID 540256; 300,000 tested, 1.2% active; Potency, µM (highest dose often 37.9 µM), inactives show at the highest dose activity change, negative = inhibition, most hits filed as inhibitors; calls by dose curve; tested in HEK293 cells; further: potency means the concentration at half of the fitted maximal effect; nearly all actives have a fitted effect of over 50% in size
HCMV antiviral = human cytomegalovirus inhibition; HFF cells, HCMV-luciferase reporter, 72 h; stronger effect = lower value; activity change, negative = inhibition, % at 57.5 µM; 410,000 tested, 4.5% active; AID 1259415; in the data active means activity change below about -60%; inconclusive means no clear call, values can overlap the other calls; inactive means above about -39%
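Cell-based, HFFs, 1000 cells/well, 16 h 37C; cpds in DMSO + HCMV-luc, MOI 1 PFU/cell; 72 h 37C; OneGlo luminescence after 5 min RT; norm. to buffer vs Salinomycin 10uM.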
* = called active by the depositor; ? = inconclusive; . = no result given; + = active, no number; [ ] = another dose, or the depositor's remark. Compounds with a hit are over-represented: about 14% of the library has one in this group of screens. Unless noted, the call rests on the fitted dose curve; in most records, active means well fitted inhibition curve with a large enough effect; inconclusive means small, poorly fitted or top-dose-only effect, or another doubt; inactive means no such curve, though single readings can be large or run the other way. On the % scale 0 is the no-effect control and ±100 the full control effect.

SMILES	Pf growth 48h	MARV entry inh	Pf growth 96h	HCV inhibitor	LASV entry inh	HCMV antiviral
Cc1ccc(SCCN2CCC(C)CCC2=O)cc1 (stereo not drawn)	176.8%	.	84.7%	-26.3%	.	95.5
O=C(Nc1ccc(F)c(Cl)c1)c1ccc2c(Cl)c3c(nc2c1)CCCC3	.	?	.	.	12.4%[46.1 µM]	-0.1
COc1ccc(N=C2NC(=O)/C(=C/c3ccc(O)c(OC)c3)S2)cc1	-17.6%	?	?	-16.5%	3.66µM*	-64.1*
Cc1ccccc1OCC(=O)Nc1nc(-c2ccncc2)cs1	?	?	33.0%	?	-22.0%	-7.3
C#CCOCCOCCOCCNc1nc(N2CCN(C(=O)[C@H](CCCCN)n3cc([C@@H](N)C(C)CC)nn3)CC2)nc(N2CCN(C(=O)[C@H](Cc3cc4ccccc4[nH]3)n3cc([C@@H](N)CC(C)C)nn3)CC2)n1 (stereo partly drawn)	1.5%	.	35.1%	11.0%	.	.
CCOC(=O)CSc1nc2ccccc2c(=O)n1CC	-16.5%	1.4%	53.4%	-26.7%	0.7%	-10.2
CCCCC(=O)NC(=S)Nc1nnn(CCC)n1	-4.4%	9.4%[46.1 µM]	?	-2.9%	-4.8%	-98.2*
CCOC(=O)C1(CCOc2ccccc2)CCN(Cc2cccn2-c2cccnc2)CC1	?	?	-32.6%	?	?	-72.4*
O=C(c1ccc(-n2c(SCc3cccc(F)c3)nc3ccccc3c2=O)cc1)N1CCOCC1	?	-4.7%	30.5%	4.0%	17.6%	-62.9*
O=C(Cn1c(NCCO)nc2ccccc21)c1ccccc1	11.1%	7.1%	9.28µM*	15.8%	0.2%	?
O=C1NCCN(CC2CCN(CCc3ccc(Cl)c(Cl)c3)CC2)C1=O	.	.	.	?	.	6.0
Cc1ccc(C(=O)Cn2c(NCCO)nc3ccccc32)cc1	45.7%	?	?	-2.2%	-0.3%	-12.6
O=C(Nc1cccc(-c2cccc(Cl)c2)c1)C1CCN(Cc2ccc(CO)o2)CC1	-16.6%	-23.5%[46.1 µM]	?	10µM*	-9.9%[46.1 µM]	?
Cc1ccccc1-n1nc2c(c1NC(=O)COc1ccc(Cl)cc1)CS(=O)C2 (stereo not drawn)	.	.	-22.5%	-7.1%	.	-9.1
CCN(CC)S(=O)(=O)c1cccc(-c2nnc(SCCOc3ccccc3C)o2)c1	?	?	?	12.6µM*	-39.5%	?
Cc1cc(C)c2nc(N(Cc3cccnc3)C(=O)CCOc3ccccc3)sc2c1	.	.	.	.	2.2%[46.1 µM]	0.0
Cc1ccc(NC(=O)CSc2nc(NS(=O)(=O)c3ccc(C)cc3)cc(=O)[nH]2)cc1	5.22µM*	?	.	-24.7%	-17.5%	-4.5
Cc1ccc2nc(Cl)c3cc(C(=O)NC4CCC(C)CC4)sc3c2c1 (stereo not drawn)	.	9.7%[46.1 µM]	.	.	-10.8%[46.1 µM]	-20.4
NS(=O)(=O)c1ccc(CCNCC(=O)NCc2ccccc2Cl)cc1	.	.	-1.0%	12.5%	.	-7.9
COc1ccc(C(F)(F)F)cc1NC(=O)c1nc2nc(C)cc(C(F)F)n2n1	3.7µM*	0.0%	?	-2.1%	5.2%	4.2
COc1cc(NC(=O)c2cc(-c3cccc(O)c3)on2)cc(OC)c1OC	.	.	30.8%	11.2µM*	.	41.0
O=C(CNC(=O)OCc1ccccc1)Nc1ccc(Br)cc1C(=O)c1ccccc1Cl	?	?	?	8.91µM*	0.6%	-12.5
CCCCn1c(SCC(N)=O)nc2c(sc3ccccc32)c1=O	.	-37.0%	-11.8%	?	-14.2%	-37.7
CCSc1nc2c(sc3ccccc32)c(=O)n1C(C)C	.	-28.8%	13.1µM*	-26.7%	4.0%	3.5
O=C(NCc1cc(C(F)(F)F)ccc1Cl)c1cccc2c1C(=O)c1ccc(N3CCCCC3)cc1S2(=O)=O	.	.	.	23.1%	.	-4.4
SMILES	Pf growth 48h	MARV entry inh	Pf growth 96h	HCV inhibitor	LASV entry inh	HCMV antiviral
O=C1C2C(c3ccccc3)CC=CC2[C@H](c2ccc(C(F)(F)F)cc2)N1Cc1ccccc1 (stereo partly drawn)	3.29µM*	.	?	-18.0%	.	-84.5*
Cc1ccc(NC(=O)c2ccc(S(=O)(=O)N3CCCCCC3)cc2)nc1	?	?	?	?	-8.1%	?
Cc1[nH][nH]c(=O)c1C(c1ccc(-c2ccc(F)cc2)o1)c1c(C)[nH][nH]c1=O	?	17.2%[46.1 µM]	-39.1%	3.9%	-5.9%[46.1 µM]	16.9
Cc1cc(C(=O)CN2C(=O)c3ccccc3S2(=O)=O)c(C)n1C(C)C	88.9%	0.501µM*	22.6%	-4.4%	2µM*	+
CCCCn1c(=O)[nH]c(=O)c2c1nc(CN(C)Cc1cccc(OC)c1OC)n2CCC	9.5%[0.00184 µM]	?	?	-24.9%	-17.9%[46.1 µM]	1.5
COc1cc2cc(C(c3nnnn3C3CCCC3)N3CCc4ccccc43)c(=O)[nH]c2cc1OC (stereo not drawn)	?	6.6%	9.28µM*	-18.4%	.	5.5
CCOC(=O)C1(CCOc2ccccc2)CCN(Cc2cnc(C)s2)CC1	?	?	?	?	?	-33.6
